Experimental data: PubChem BioAssay (NCI)
The panel holds about 83,000 compounds, 20% with a hit somewhere; the sample as a whole holds those more often.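 96-well plates, one dose, 48 hours. Percent growth reported; active if below 10.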 Unmarked numbers belong to inactive results. Activity calls are given as the source filed them.

Key:
Assay in all cases: NCI-60 one-dose screen, 48 h (100 = growth as untreated, 0 = no growth, -100 = all killed)
Details in all cases: 10 µM
[1] = test system: EKVX NSCLC
[2] = test system: SN12C renal
[3] = test system: UO-31 renal
[4] = test system: TK-10 renal
[5] = test system: ACHN renal
[6] = test system: CAKI-1 renal
[7] = test system: A498 renal
[8] = test system: CCRF-CEM leukemia
[9] = test system: MOLT-4 leukemia
[10] = test system: RPMI-8226 leukemia
[11] = test system: OVCAR-8 ovarian
[12] = test system: OVCAR-5 ovarian
[13] = test system: OVCAR-4 ovarian
[14] = test system: SK-OV-3 ovarian
[15] = test system: IGROV1 ovarian
[16] = test system: OVCAR-3 ovarian
[17] = test system: HS 578T breast
[18] = test system: NCI/ADR-RES ovarian
[19] = test system: T-47D breast
[20] = test system: SR leukemia

SMILES	growth [1] [%]	growth [2]	growth [3]	growth [4]	growth [5]	growth [6]	growth [7]	growth [8]	growth [9]	growth [10]	growth [11]	growth [12] [%]	growth [13]	growth [14] [%]	growth [15]	growth [16]	growth [17]	growth [18]	growth [19]	growth [20]
c1ccc2c(c1)oc1c3c(ccc12)NCCC3	59.5	87.4%	65.9%	135%	101%	97.4%	77.3%	96%	97.5%	93.8%	98.2%	102	94.3%	107	98.6%	103%	109%	97.7%	59.9%	
O=C(CCCCCCC(=O)Nc1cccnc1)NO	96.7	71.2%	30.3%	41%	65.7%	46.6%	42.9%	2% (active)	16.9%	-14.9% (active)		60.8	16.1%		31%	25.1%	34.6%	2.65% (active)	-28.7% (active)	28.6%
Nc1ncn([C@@H]2O[C@H](CO)[C@@H](O)[C@H]2O)c(=O)n1	107	14.8%	15%	40.5%	11.8%	22.3%	28.5%		33.6%		22.4%	56.8	34.1%	17.4	18.5%	22.7%	23.7%	29.1%	26.6%	7.12% (active)
NC(=O)SCC(=O)Nc1ccc(S(N)(=O)=O)cc1	112	95.6%	86.4%	106%	112%	104%	100%	106%	113%	108%	104%		106%	108		107%	99.6%	105%	98.2%	110%
COc1ccc(NC(=O)Cc2nc3nc4sc(C)c(C)c4c(=O)n3[nH]2)cc1	93.1	106%	83.1%	115%	107%	98%	122%	90.4%	99.4%	90.5%	101%	108	113%	104		115%	107%		96.2%	
CN(C)CCNC(=O)c1cccn2c(=O)c3cc4ccccc4cc3nc12	16.1	7.89% (active)	18.2%	-29% (active)	14.7%	-2.45% (active)	-56.7% (active)		-27.2% (active)	-29.2% (active)	-9.49% (active)	29.6	-3.24% (active)	19.5	19.3%	-15.3% (active)	-14.5% (active)	5.94% (active)	5.57% (active)	-29.9% (active)
COc1ccc2c(c1)C(=O)c1c-2c(OCCN(C)C)nc2ccccc12	44.7	34.7%	-4.51% (active)	43.3%	9.68% (active)	14.6%	65.8%	20.9%	4.41% (active)	17.4%	14.3%	63	44.1%	61	-18.7% (active)	30.4%	41%	22.8%	48.2%	
C=C(NC(=O)C(=C)NC(=O)c1csc(C2=NC3c4csc(n4)C4NC(=O)c5csc(n5)C(C(C)(O)C(C)O)NC(=O)C5CSC(=N5)/C(=C/C)NC(=O)C(C(C)O)NC(=O)c5csc(n5)C3(CC2)NC(=O)C(C)NC(=O)C(=C)NC(=O)C(=C)NC(=O)C(C(C)C)NC2C=Cc3c(C(C)O)cc(nc3C2O)C(=O)OC4C)n1)C(N)=O (configuration not stated)	42.2	30.4%	-42.2% (active)	-9.31% (active)	-26.8% (active)	15.8%	-30.3% (active)	-31.7% (active)	-15% (active)	-37.1% (active)		52.6	6.53% (active)	61.9	-18.1% (active)	13.4%	22%		-6.42% (active)	5.93% (active)
COc1cccc(C2C3=C(COC3=O)N(CCO)c3cc(OC)ccc32)c1 (configuration not stated)	40.5	27%	50.4%	51.8%	31.9%	36.7%	-6.88% (active)	15%	19%	20.6%		27.5	59.2%		24.3%	-50% (active)	15.5%	-12.5% (active)	62.1%	22.3%
Nc1ncn(C2OC(CO)C(O)C2O)c(=O)n1 (configuration not stated)	44.9	17.4%	0.167% (active)	4.79% (active)	-21.7% (active)	-2.03% (active)	19%	-7.84% (active)	0.695% (active)	-25.4% (active)		85.9	-30.3% (active)	12.3	-39.8% (active)	-13.7% (active)	3.64% (active)	15.1%	10.6%	-1.52% (active)
O=C(CNC(=O)OCc1ccccc1)NCC(=O)Oc1ccc([N+](=O)[O-])cc1	101	112%	86.4%	90.3%	105%	101%	85%	109%	99.7%	112%		109	99.2%	100	109%	111%	137%	96.2%	103%	101%
